In PubChem BioAssay AID2284088 (EPA ToxCast):
Calls of active or inactive are those of the source. Rule for the calls: active = hit-call score of the fitted dose curve at least 0.9, where 1 is the maximum; inactive = score below 0.9.

Biological target: human FLT4 Receptor Tyrosine Kinase, FLT4 (gene 2324) (UniProt P35916)
Experiment: ERF_FR_ENZ_hFLT4: Eurofins (ERF) Enzymatic Radiometric [Km ATP] KinaseProfiler LeadHunter Assay for human FLT4 Receptor Tyrosine Kinase
Description: ERF_FR_ENZ_hFLT4 is a biochemical, single-readout assay that uses extracted gene-proteins in a cell-free assay. Measurements were taken 1.5 hour after chemical dosing in a 96-well plate. See FLT4 Human RTK Kinase Enzymatic LANCE Assay [Km ATP], Cerep.ERF_FR_ENZ_hFLT4 is an assay component calculated from the ERF_FR_ENZ_hFLT4 assay. It is designed to measure enzyme activity using a type of enzyme reporter as detected by fluorescence intensity with LANCE technology.Data from the assay component ERF_FR_ENZ_hFLT4 was analyzed at the assay endpoint, ERF_FR_ENZ_hFLT4, in the positive analysis fitting direction relative to DMSO as the negative control and baseline of activity. Using a type of enzyme reporter, loss-of-signal activity can be used to understand changes in enzymatic activity as they relate to gene FLT4. To generalize the intended target to other relatable targets, this assay endpoint is annotated to the kinase intended target family, where the subfamily is receptor tyrosine kinase.
Flt4 (h) is incubated with 8 mM MOPS pH 7.0, 0.2 mM EDTA, 500 uM […], 10 mM MgAcetate and [gamma-33P]-ATP (specific activity and concentration as required). The reaction is initiated by the addition of the Mg/ATP mix. After incubation for 40 minutes at room temperature, the reaction is stopped by the addition of phosphoric acid to a concentration of 0.5%. […]

Chain of human FLT4 Receptor Tyrosine Kinase, FLT4 (gene 2324) (P35916 whole entry, looked up): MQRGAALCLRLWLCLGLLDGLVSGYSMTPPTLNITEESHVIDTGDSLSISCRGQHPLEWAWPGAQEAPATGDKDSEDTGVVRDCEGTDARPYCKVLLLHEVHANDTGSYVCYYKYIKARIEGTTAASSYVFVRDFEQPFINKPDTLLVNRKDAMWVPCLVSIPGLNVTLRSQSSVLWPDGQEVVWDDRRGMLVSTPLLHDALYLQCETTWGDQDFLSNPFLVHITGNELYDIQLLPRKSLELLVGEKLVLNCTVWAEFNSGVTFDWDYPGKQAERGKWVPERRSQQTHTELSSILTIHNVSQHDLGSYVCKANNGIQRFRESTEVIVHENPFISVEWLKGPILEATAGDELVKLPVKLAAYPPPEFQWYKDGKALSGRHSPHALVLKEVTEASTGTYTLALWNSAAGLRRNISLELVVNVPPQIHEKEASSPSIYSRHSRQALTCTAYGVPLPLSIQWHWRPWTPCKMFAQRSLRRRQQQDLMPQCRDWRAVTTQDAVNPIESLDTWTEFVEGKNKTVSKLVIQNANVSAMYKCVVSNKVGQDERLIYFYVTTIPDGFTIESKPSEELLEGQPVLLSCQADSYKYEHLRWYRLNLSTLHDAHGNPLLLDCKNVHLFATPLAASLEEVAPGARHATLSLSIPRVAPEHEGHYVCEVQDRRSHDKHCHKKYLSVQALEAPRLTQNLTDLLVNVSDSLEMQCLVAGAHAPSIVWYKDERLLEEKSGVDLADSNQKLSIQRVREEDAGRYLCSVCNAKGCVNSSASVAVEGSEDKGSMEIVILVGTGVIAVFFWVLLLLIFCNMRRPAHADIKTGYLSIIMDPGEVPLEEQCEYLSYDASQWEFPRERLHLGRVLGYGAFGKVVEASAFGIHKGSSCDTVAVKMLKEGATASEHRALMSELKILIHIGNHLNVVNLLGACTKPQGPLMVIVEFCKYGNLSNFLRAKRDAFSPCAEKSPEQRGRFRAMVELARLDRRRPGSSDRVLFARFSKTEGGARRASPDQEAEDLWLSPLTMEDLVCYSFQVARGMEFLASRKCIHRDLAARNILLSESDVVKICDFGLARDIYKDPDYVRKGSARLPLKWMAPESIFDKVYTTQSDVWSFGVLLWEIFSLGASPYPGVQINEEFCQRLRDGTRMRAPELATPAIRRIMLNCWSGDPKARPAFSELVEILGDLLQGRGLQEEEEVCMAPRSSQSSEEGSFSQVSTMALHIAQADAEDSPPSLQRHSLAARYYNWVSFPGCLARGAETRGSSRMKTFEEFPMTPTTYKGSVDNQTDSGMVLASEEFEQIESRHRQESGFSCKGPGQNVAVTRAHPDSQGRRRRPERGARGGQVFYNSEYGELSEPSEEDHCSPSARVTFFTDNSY

| SMILES | AC50 |
| --- | --- |
| O=C(/C=C/c1ccc(O)cc1)CC(=O)/C=C/c1ccc(O)cc1 | 1910 nM (active) |
